Screening data as filed in PubChem BioAssay.
IDE cell activ: human IDE activators in live cells, primary screen, fluorescence polarization, HEK cells, FAbeta-B substrate | FAbeta-B cleavage; 0% vehicle, 100% cell-free pure enzyme wells | actives 0.073% (n = 340,000) | activation, % at 5.96 µM | Insulin-degrading enzyme (Homo sapiens), P14735;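 active = activation above the mean of all tested compounds plus 3 SD, set per screening campaign, cut at about 17% in these data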
PfM18AAP inh-1: PfM18AAP inhibitors, malaria aminopeptidase, primary screen, biochemical, QFRET, recombinant enzyme | AID 1822, 2009 | actives 1.2% (n = 290,000) | H-Glu-NHMec fluorogenic cleavage | inhibition, % at 7.35 µM;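 active = inhibition above the campaign mean inhibition over all tested compounds plus 3 SD, cut at about 28% in these data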;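 note: 0% = plate median of test compound wells and 100% = 2 mM ZnCl2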
PolyA inh: polyadenylation inhibitors in yeast reporter cells, primary screen, luminescence, S. cerevisiae; S. cerevisiae SKY197-pL101 polyadenylation reporter, beta-gal luminescence; efflux-impaired pdr1/pdr3 knockout yeast; score 100 = 6 SD above DMSO; activity score, % at 12 µM; actives 0.02% (n = 300,000);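 active = lowest replicate activity score at least 50, where 100 means six control SD above control mean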;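 note: yeast exposed to compound for 9 h at 30 °C; higher score means more reporter readthrough which indicates perturbed polyadenylation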
CaV13 ICDI inh: Primary screen for inhibitors of IQ motif and Ca2+-dependent inactivation inhibitor domain binding in CACNA1D, Förster resonance energy transfer in living cells, …; actives 0.098% (n = 340,000); HEK cells, CFP/YFP FRET ICDI-IQ, plate reader, 10 min; percent FRET-ratio fall versus neutral wells; inhibition, % at 12.3 µM;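 active = mean replicate inhibition of at least 30% and at least 1% of replicates passing that level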;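 note: 0% = median of the neutral control wells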
IDE inh: human IDE inhibitors in live cells, primary screen, fluorescence polarization, HEK cells, FAbetaB substrate; Insulin-degrading enzyme (Homo sapiens), P14735; FAbetaB cleavage; inhibition, % at 5.59 µM; actives 0.41% (n = 320,000); AID 434962, 2010;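 active = percent inhibition above the average of all tested compounds plus 3 SD, set per screening campaign, cut at about 16% in these data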;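 note: IDE supplied by intact live HEK cells; FP after avidin binding of uncleaved biotin substrate so inhibition keeps polarization high; 0% = DMSO wells and 100% = 60 µM reference IDE inhibitor Ii1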
ALR H2O2 inh: inhibitors of human ALR sulfhydryl oxidase, primary screen, biochemical, H2O2 detection, HRP-luminol luminescence, single point; FAD-linked sulfhydryl oxidase ALR (Homo sapiens), P55789; purified ALR, DTT oxidation; inhibition, % (concentration not given with the values); actives 3.8% (n = 290,000);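 active = mean replicate inhibition above about 79%, with every replicate also reaching it, limit read from the data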
Target sequence (P55789 whole entry, looked up): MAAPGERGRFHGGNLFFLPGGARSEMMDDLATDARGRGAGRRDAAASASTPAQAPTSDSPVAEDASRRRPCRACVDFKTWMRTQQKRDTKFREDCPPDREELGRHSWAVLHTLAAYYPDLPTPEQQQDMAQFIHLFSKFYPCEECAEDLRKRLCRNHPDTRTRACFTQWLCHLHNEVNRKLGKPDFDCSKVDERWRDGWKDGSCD
PfM18AAP inh-2: PfM18AAP inhibitors, malaria aminopeptidase, confirmation, biochemical, QFRET, recombinant enzyme, triplicate. shares compounds with PfM18AAP inh-1. H-Glu-NHMec fluorogenic cleavage. inhibition, % at 7.35 µM. actives 28% (n = 2,400). AID 2170, 2009;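 active = mean inhibition over replicate wells above the hit cutoff set for the earlier primary screen, cut at about 29% in these data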;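 note: 0% = median of test compound wells and 100% = 2 mM ZnCl2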
CTSL1 confirm: cathepsin L1 inhibitors, retest, confirmation, counter-screen for PFM18AAP inhibitor project, biochemical, QFRET, triplicate; shares compounds with PfM18AAP inh-1; purified cathepsin L1, Z-Leu-Arg-MCA fluorescence; inhibition, % at 5.96 µM; 2,400 tested, under 10 active;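 active = average inhibition across replicates above the hit cutoff set in the earlier primary screen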;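 note: 0% = median of test compound wells and 100% = Z-Phe-Ala-diazomethylketone 1 µM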
Target sequence (P07711 whole entry, looked up): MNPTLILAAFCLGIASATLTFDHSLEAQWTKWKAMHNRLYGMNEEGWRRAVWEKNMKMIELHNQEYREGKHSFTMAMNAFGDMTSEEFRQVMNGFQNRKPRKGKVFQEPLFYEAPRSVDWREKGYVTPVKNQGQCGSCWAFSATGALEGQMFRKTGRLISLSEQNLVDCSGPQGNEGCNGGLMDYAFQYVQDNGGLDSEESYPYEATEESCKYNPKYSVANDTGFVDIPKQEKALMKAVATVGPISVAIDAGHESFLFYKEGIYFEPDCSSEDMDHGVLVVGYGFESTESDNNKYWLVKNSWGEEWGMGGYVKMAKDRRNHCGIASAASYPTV
* hit, by the source's call. Hits are enriched below; roughly 4.1% of the tested compounds scored in any of these assays.

Results for COCCCNC(=S)NNC(=S)Nc1ccccc1 ?
PfM18AAP inh-1: 40.4*; PolyA inh: 10.7; CaV13 ICDI inh: -4.8; IDE inh: 3.4; ALR H2O2 inh: 96.4*; PfM18AAP inh-2: -14.1; CTSL1 confirm: 5.6

Results for O=c1ccc2cc(O)c(O)cc2o1 ?
IDE cell activ: 11.0; PfM18AAP inh-1: 41.9*; PolyA inh: -20.5; CaV13 ICDI inh: -1.7; IDE inh: 5.8; ALR H2O2 inh: 96.2*; PfM18AAP inh-2: 30.5*; CTSL1 confirm: 1.6

How did Cc1csc(NC(=O)c2ccccc2O)n1 do in these assays?
IDE cell activ: 3.9; PfM18AAP inh-1: -0.9; PolyA inh: 6.7; IDE inh: 2.3; ALR H2O2 inh: -44.6

Results for CCOC(=O)C1CCN(C(=O)Cc2cccs2)CC1 ?
IDE cell activ: -2.1; PfM18AAP inh-1: -2.4; PolyA inh: 3.8; IDE inh: 3.5; ALR H2O2 inh: -3.6

How did O=C(N/N=C/c1ccc(-c2ccc([N+](=O)[O-])cc2)o1)[C@H]1C[C@@H]1c1ccccc1 do in these assays?
IDE cell activ: 2.5; PfM18AAP inh-1: 32.5*; PolyA inh: 14.3; CaV13 ICDI inh: -7.8; IDE inh: 5.2; PfM18AAP inh-2: -37.4; CTSL1 confirm: 2.6

How did Cc1[nH][nH]c(=O)c1C(c1ccc(N(C)C)c(Br)c1)c1c(C)[nH][nH]c1=O do in these assays?
IDE cell activ: 6.9; PfM18AAP inh-1: 35.7*; PolyA inh: 10.6; CaV13 ICDI inh: -6.8; IDE inh: 0.3; ALR H2O2 inh: 16.6; PfM18AAP inh-2: 16.9; CTSL1 confirm: 5.0

What do the screens show for `CCc1ccc(C2CC(=O)N3CN(c4ccccc4)CSC3=C2C#N)cc1` (stereo not drawn)?
IDE cell activ: -19.2; PfM18AAP inh-1: 24.3; PolyA inh: 3.0; CaV13 ICDI inh: -17.1; IDE inh: 4.0

How did S=c1[nH]c(-c2ccccc2)cn1/N=C/c1ccccc1Br do in these assays?
IDE cell activ: -10.1; PfM18AAP inh-1: 32.8*; PolyA inh: -17.6; CaV13 ICDI inh: -2.7; IDE inh: 3.9; ALR H2O2 inh: 0.9; PfM18AAP inh-2: 23.9; CTSL1 confirm: 3.2

How did CC(=O)Nc1ccc(/C=N/N2C(=O)NC(C)(c3ccc(OC(F)F)cc3)C2=O)cc1 (stereo not drawn) do in these assays?
IDE cell activ: 12.2; PfM18AAP inh-1: -16.1; PolyA inh: -0.1; CaV13 ICDI inh: 6.7; IDE inh: 1.0

Results for COC(=O)c1cc2c(n(Cc3ccccc3)c1=O)CCCC2=O ?
IDE cell activ: 1.3; CaV13 ICDI inh: -5.4

How did CCc1nnc(N/N=C/c2cc(C)c(C)cc2C)n1N do in these assays?
IDE cell activ: 1.5; PfM18AAP inh-1: 40.0*; PolyA inh: -14.6; CaV13 ICDI inh: -2.0; ALR H2O2 inh: -19.6; PfM18AAP inh-2: -19.8; CTSL1 confirm: 1.6

How did CCc1nnc(N/N=C/c2ccc(-c3ccc([N+](=O)[O-])cc3)o2)n1N do in these assays?
IDE cell activ: 2.3; PfM18AAP inh-1: 42.8*; PolyA inh: 7.1; CaV13 ICDI inh: -5.0; IDE inh: -0.9; ALR H2O2 inh: -17.1; PfM18AAP inh-2: -36.0; CTSL1 confirm: -2.9

Results for Cc1ccc(CS(=O)(=O)Cc2ccc(C(=O)NCCCN3CC(C)CC(C)C3)o2)cc1 (stereo not drawn) ?
IDE cell activ: 8.7; PfM18AAP inh-1: -5.8; PolyA inh: -6.3; CaV13 ICDI inh: -2.9; IDE inh: 0.4; ALR H2O2 inh: -25.2

What do the screens show for `O=C1OC(Nc2ccc3c(c2)OCO3)c2ccccc21` (stereo not drawn)?
IDE cell activ: 5.7; PfM18AAP inh-1: 45.3*; PolyA inh: 14.5; IDE inh: -2.5; ALR H2O2 inh: 99.1*; PfM18AAP inh-2: 21.5; CTSL1 confirm: 3.7

Results for CC1(C)CC(=O)C2=C(C1)NC(=O)NC2c1ccc([N+](=O)[O-])cc1 (stereo not drawn) ?
IDE cell activ: 2.9; PfM18AAP inh-1: -10.9; PolyA inh: -6.3; CaV13 ICDI inh: -2.7; IDE inh: -1.0

What do the screens show for `CC(=O)N1Cc2cc([N+](=O)[O-])ccc2Oc2ccccc21`?
IDE cell activ: 1.4; PfM18AAP inh-1: -8.0; PolyA inh: 11.3; CaV13 ICDI inh: 6.0; IDE inh: 5.4; ALR H2O2 inh: -23.7

What do the screens show for `CSCCC(NC(=O)c1ccccc1Cl)C(=O)N1CC(C)OC(C)C1` (stereo not drawn)?
IDE cell activ: 2.5; CaV13 ICDI inh: -13.5; IDE inh: -1.5; ALR H2O2 inh: 0.6

What do the screens show for `Cc1ccc(OCC(=O)N/N=C/c2ccc([N+](=O)[O-])o2)cc1`?
IDE cell activ: 3.2; PfM18AAP inh-1: 2.9; PolyA inh: -11.2; IDE inh: -3.4; ALR H2O2 inh: -20.1

Results for COc1cccc(NC(=O)NC2(C(F)(F)F)Oc3ccccc3O2)c1 ?
IDE cell activ: 4.0; PfM18AAP inh-1: 66.9*; PolyA inh: 15.2; CaV13 ICDI inh: -5.1; IDE inh: 7.3; ALR H2O2 inh: 4.0; PfM18AAP inh-2: 34.4*; CTSL1 confirm: -0.9

What do the screens show for `CC(C(=O)O/N=C(\N)c1cccnc1)c1ccc([N+](=O)[O-])cc1` (stereo not drawn)?
IDE cell activ: -4.0; PfM18AAP inh-1: 6.3; PolyA inh: 5.3; CaV13 ICDI inh: -4.5; IDE inh: 9.2; ALR H2O2 inh: -14.5

Results for COCC(C)n1c(C)cc(C(=O)CSc2ncccn2)c1C (stereo not drawn) ?
IDE cell activ: 5.6; PfM18AAP inh-1: -9.6; PolyA inh: -1.5; CaV13 ICDI inh: 0.7; IDE inh: 6.2; ALR H2O2 inh: -4.0

How did CCOC(=O)N1CCN(S(=O)(=O)c2ccc(C(=O)NNc3nc4c(C)cc(C)cc4s3)cc2)CC1 do in these assays?
PfM18AAP inh-1: 39.4*; PolyA inh: 7.6; CaV13 ICDI inh: -10.1; IDE inh: 2.0; ALR H2O2 inh: 25.1; PfM18AAP inh-2: -30.5; CTSL1 confirm: 3.5
